High-throughput results as filed in PubChem.
A selection: hits, their analogues and other compounds. The true share with any hit is near 4.6%.
TRb-SRC2 inh: disrupts binding of human TR beta to SRC2. P10828. TRbeta-SRC2 peptide binding, fluorescence polarization; receptor liganded with 1 µM T3. Potency, µM (top dose mostly 106 µM), for the others: at the highest dose activity change, negative = inhibition, most hits filed as inhibitors. 0.065% of 280,000 active. AID 1469;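 also: potency is read from the fitted curve at half-maximal effect; plate controls were bound peptide for no effect and peptide without receptor for full effect; nearly all actives have a fitted effect of over 50% in size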
Target sequence (P10828 whole entry, looked up): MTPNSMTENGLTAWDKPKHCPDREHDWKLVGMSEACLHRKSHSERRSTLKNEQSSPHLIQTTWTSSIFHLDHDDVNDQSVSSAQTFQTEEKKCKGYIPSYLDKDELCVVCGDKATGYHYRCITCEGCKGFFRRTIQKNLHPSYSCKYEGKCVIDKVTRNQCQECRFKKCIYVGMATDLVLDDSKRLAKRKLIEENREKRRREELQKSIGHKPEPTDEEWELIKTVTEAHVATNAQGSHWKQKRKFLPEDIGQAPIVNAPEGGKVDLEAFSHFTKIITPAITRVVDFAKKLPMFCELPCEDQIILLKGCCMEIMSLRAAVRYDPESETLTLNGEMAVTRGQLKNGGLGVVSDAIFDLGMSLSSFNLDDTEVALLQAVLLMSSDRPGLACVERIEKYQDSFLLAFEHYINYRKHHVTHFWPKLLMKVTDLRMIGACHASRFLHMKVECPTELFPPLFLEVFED
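Polarization signal, normalized between peptide-alone and full complex controls, measured compound effects on T3-liganded human TRb LBD (0.6 uM) binding 20 nM Texas Red SRC2 peptide after 5 hr.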
Tau FP inhib: blocks human tau fibril formation measured by polarization; P10636; K18 P301L tau heparin fibrillization, Alexa594 FP, 6 h; Potency, µM (doses to about 57.7 µM), without a hit: top-dose activity, negative = inhibition, actives largely listed as inhibitors; 0.39% of 280,000 active; also: potency is read from the fitted curve at half-maximal effect; nearly all actives have a fitted effect of over 55% in size
Target sequence (P10636 561-689 P618L limits assumed): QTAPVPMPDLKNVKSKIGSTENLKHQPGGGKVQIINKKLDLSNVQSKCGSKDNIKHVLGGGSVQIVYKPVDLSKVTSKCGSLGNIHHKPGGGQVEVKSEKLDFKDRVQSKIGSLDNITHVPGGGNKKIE
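Steps: dispense K18 P301L tau (15 uM plus 0.24 uM Alexa 594 tracer, final) in pH 7 sodium acetate; add compound; add heparin (20 uM final); incubate 6 hr, 37 C; add ThT (30 uM final); after 1 hr ambient, read FP.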
Tau fluor cs: counter-screen for tau fibril formation inhibitors; 0.93% of 280,000 active; tau K18 P301L Alexa594 fluorescence, heparin fibrillization; Potency, µM (highest dose often 57.7 µM), inactives show at the highest dose activity change, negative = decrease; also: potency is read from the fitted curve at half-maximal effect; nearly all actives have a fitted effect of over 55% in size
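Human K18 P301L tau (15 uM unlabeled plus 0.24 uM Alexa 594-labeled, final) in 100 mM sodium acetate pH 7 was mixed with compound and 20 uM heparin and incubated 6 hr at 37 C.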
Tau ThT inhib: inhibitors of human tau fibril formation, thioflavin T binding. P10636. recombinant tau K18 P301L (four-repeat tau fragment), heparin-induced fibrillization, ThT fluorescence. 2.1% of 270,000 active. Potency, µM (titrated, usually from 57.4 µM), inactives show top-dose activity, negative = inhibition, usual class: inhibitors; also: potency is read from the fitted curve at half-maximal effect; nearly all actives have a fitted effect of over 55% in size
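K18 P301L tau (15 uM + 0.24 uM Alexa 594-tagged), heparin 20 uM, NaOAc pH 7, 6 h 37 C; ThT 30 uM, 1 h RT, ex 450/em 510 nm.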
TexasRed fluor: counter-screen for TRb-SRC2 inhibitors: fluorescence interference; Potency, µM (titrated, usually from 106 µM), inactives show at the highest dose fluorescence change, negative = quenching; TRb/SRC2 Texas Red total fluorescence interference; AID 1479; 0.29% of 280,000 active; active = well fitted curve in either direction with a large enough effect; inconclusive = small, poorly fitted or top-dose-only effect; also: potency is read from the fitted curve at half-maximal effect
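Human TRβ ligand-binding domain (0.6 uM) and Texas Red SRC2 peptide (20 nM) in Tris buffer with 1 uM T3 and 5% DMSO were incubated with pinned compound for 5 hr at ambient temperature. Total fluorescence was computed as S + 2P (555/632 nm).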
PNC inhibitor: inhibitors of perinucleolar compartment assembly | PC3M PTB-GFP, PNC prevalence imaging, 16 h; hits give low values | 3.1% of 140,000 active | activity change (PNC), negative = inhibition, % at 10 µM | AID 2417;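 active = readout at or below -70, meaning at least 70% loss of cells showing the perinucleolar compartment, a nuclear body marking cancer cells; inconclusive = readout between -30 and a set limit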;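 also: plate controls were DMSO wells for no effect and camptothecin positive control wells for full effect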
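Compounds are pinned in duplicate onto adhered PC3M cells stably expressing GFP-tagged PTB and incubated 16 h at 37 C. Cells are then fixed, nuclei stained with Hoechst, and PNC-positive cells counted.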
The depositor's hits bear a star; ? = inconclusive; . = no result given; ! = a repeat was not active; [ ] = remark or other dose. Unless noted, calls follow the shape of the dose curve; as a rule, active = well fitted curve in the direction sought with a large enough effect; inconclusive = small, poorly fitted or top-dose-only effect, or another doubt; inactive = no such curve, though single readings can be large; an effect the other way counts as inactive or inconclusive. Unless noted, % is scaled to controls: 0 for no effect and ±100 for the full control effect.

SMILES | TRb-SRC2 inh | Tau FP inhib | Tau fluor cs | Tau ThT inhib | TexasRed fluor | PNC inhibitor
CCC(=O)OCCNc1cc(Sc2nccn2C)c2nonc2c1[N+](=O)[O-] | -8.1% | -10.3% | ? | 4.47µM* | -0.3% | ?
Cc1cccc(NC(=O)Cn2c(O)c(N=NC(=O)c3ccccc3O)c3ccccc32)c1 | -1.0% | 0.0% | ? | 15.8µM* | -0.8% | -12.5
Cc1ccc(NCC(=O)N/N=C/c2cccc(Oc3ccccc3)c2)cc1 | -10.1% | 14.6% | 10µM*[quencher] | ? | 0.5% | 9.6
CCNC(=S)/N=C(/Nc1ccccc1)Nc1nc(C)cc(C)n1 | -1.7% | 6.5% | -27.6% | -17.9% | -4.8% | .
CC1C/C(=C/c2ccco2)C(=O)/C(=C/c2ccco2)C1 (stereo not given) | -3.2% | ? | -29.1% | 25.1µM* | -1.1% | 10.3
COC(=O)/C=C/C(C)=C/C=C/C(C)=C/C=C/C=C(C)/C=C/C=C(C)/C=C/C(=O)O | -3.7% | ? | -23.1% | 12.6µM* | -2.1% | .
CCc1ccccc1NC(=O)CSc1nccn1C | 8.7% | -9.5% | -14.1% | -7.0% | ? | .
Cc1nn(C(C)C(=O)NC2CCC(C)CC2)c(=O)c2c1sc1ccccc12 (stereo not given) | -2.9% | -0.5% | -25.0% | ? | -0.6% | .
COC(=O)c1cc(O)c(OCc2ccccc2)c(O)c1 | -3.9% | -4.5% | 0.3% | -10.4% | -2.2% | -85.3*
CN(C)c1ccc(/C=C2/NC(=O)NC2=O)cc1 | 4.7% | 5.2% | -11.9% | ? | 2.3% | -10.5
Nc1c(O)ccc2c1C(=O)c1ccccc1C2=O | ? | ? | ? | 14.1µM* | ? | -21.5
COC(=O)c1ccc2c(c1)NC(=O)CS2 | 9.4% | -8.2% | -1.1% | -3.1% | 0.7% | .
O=C(Cn1c(COc2ccccc2)nc2ccccc21)Nc1cc(Cl)cc(Cl)c1 | 1.7% | -8.8% | -22.2% | 1.1% | -0.1% | -100.0*
O=C1NCCN1C(=O)N(c1ccccc1)c1ccccc1 | 0.9% | 1.7% | 1.3% | -1.0% | 0.3% | -124.4*
Cc1ccc(N=Cc2cc(C)n(C3CCCC3)c2C)cc1 | -6.6% | -11.3% | -6.7% | -7.2% | -2.3% | 53.0
Cc1cccc2sc(NNC(=O)c3ccc4c(c3)OCCO4)nc12 | 5.8% | -3.6% | ? | ? | -2.7% | 9.6
O=C(CC1Nc2cccc3cccc(c23)NC1=O)Nc1ccc(F)cc1 (stereo not given) | 0.4% | 6.9% | 8.91µM*![quencher] | ? | -1.4% | .
O=C(/C=C/c1ccccc1)Nc1cccc(S(=O)(=O)Nc2ccccc2F)c1 | -0.8% | ? | ? | ? | -7.9% | -7.5
Cc1ccccc1N1C(=O)c2cccc3c(N(C)CCO)ccc(c23)C1=O | 2.5% | 5.8% | -4.8% | ? | 0.3% | -80.3*
CCOC(=O)CC(/C(C)=N\O)c1ccccc1 (stereo not given) | -9.4% | 4.0% | 8.8% | 1.9% | 0.4% | 8.8
COc1ccc(/C=N/Nc2snc(SC)c2C#N)cc1OC | -1.4% | ? | 11.2µM*[quencher] | 14.1µM* | -10.8% | 27.8
O=C(c1ccc(Cl)cc1)c1cc([N+](=O)[O-])ccc1N1CCOCC1 | 4.6% | 7.8% | -15.9% | -6.7% | -2.5% | .
CCOC(=O)CN1C(=O)C(O)=C(C(C)=O)C1c1ccc([N+](=O)[O-])cc1 (stereo not given) | -5.4% | 0.3% | -3.4% | -4.8% | -1.7% | -110.7*
COc1cc(/C=C(\NC(C)=O)C(=O)Nc2ccccc2C)ccc1OC(C)=O | -3.2% | 1.7% | -6.4% | -11.9% | 2.1% | 22.4
Cc1cc(=O)c2c(O)c3c(O)cc(=O)c4c3c3c(cc(O)c1c23)C(C)(C)C=4O | -6.8% | -13.0% | ? | 8.91µM* | ? | .
SMILES | TRb-SRC2 inh | Tau FP inhib | Tau fluor cs | Tau ThT inhib | TexasRed fluor | PNC inhibitor
O=c1cc(N2CCc3ccccc32)[nH]c(=O)n1-c1ccccc1 | 16.1% | 1.5% | -7.4% | -5.8% | -1.7% | -2.9
Cc1ccc(Cn2ccnc2SCC(=O)NCc2ccc(F)cc2)cc1 | -1.3% | -1.2% | -14.9% | -13.0% | -2.1% | .
O=S(=O)(c1cccs1)N1CN(Cc2ccco2)c2nc3ccccc3nc21 | ? | ? | ? | 22.4µM* | ? | .
COc1ccccc1NC(=O)c1cc2c(=O)n(C)c3ccccc3c2n1C | -0.1% | -0.4% | 11.0% | . | 0.2% | .
N#Cc1nc(COc2ccc(Cl)cc2)oc1N1CCN(Cc2ccccc2)CC1 | -8.5% | -0.8% | -13.2% | -15.8% | -1.7% | -14.8
CCC(Sc1nnnn1C)C(=O)Nc1ccc(C(C)=O)cc1 (stereo not given) | -5.4% | -9.5% | -16.3% | ? | -7.2% | -86.8*
CCOC(=O)CC(NC(=O)c1cc2cc(Cl)ccc2oc1=O)c1ccc(C)cc1 (stereo not given) | -10.4% | -9.9% | -21.7% | -12.8% | 14.1µM*[quencher] | .
N/C(Cc1ccc(Cl)cc1Cl)=N\OC(=O)c1cccs1 | 0.9% | 1.7% | -19.9% | -21.1% | 0.9% | ?
O=C(O)c1cc(O)c2c(c1)C(=O)c1cccc(O)c1C2=O | 1.1% | ? | 17.8µM*![quencher] | 17.8µM* | ? | 60.7
Cc1ccc(OS(=O)(=O)c2ccccc2)c(/C=N/N=C2\NC(=O)C(C)S2)c1 (stereo not given) | -1.3% | 1.0% | -24.5% | -10.8% | 1.5% | -81.9*
CN(C)c1ccc(C(=O)OCC(=O)c2cccs2)cc1 | -1.0% | -9.3% | -21.7% | ? | -1.4% | -113.4*
O=C(NCCc1ccccc1)c1nc(-c2ccc(Cl)cc2)n2c1CCCCC2 | 0.2% | 5.6% | -3.3% | -8.3% | ? | .
O=C(Cc1cccs1)N1CCN(S(=O)(=O)c2ccccc2)CC1 | 4.7% | 14.0% | 5.5% | 2.2% | 2.2% | 6.8
